The source of these data is PubChem BioAssay (NCI).

Test systems include NCI-H23 lung; NCI-H226 lung; NCI-H322M lung; HOP-62 NSCLC; NCI-H460 lung; HOP-92 NSCLC; NCI-H522 lung; A549/ATCC NSCLC; 786-0 renal; COLO 205 colon; DU-145 prostate; K-562 leukemia; MALME-3M melanoma; MDA-MB-231 breast; RXF 393 renal; SF-268 CNS; SF-295 CNS; SF-539 CNS; UACC-257 melanoma; M14 melanoma.
What all share (experiment): NCI-60 one-dose screen, 48 h (100 = growth as untreated, 0 = no growth, -100 = all killed)
Settings in all cases: 10 µM unless noted

Each structure is given as a SMILES string. The panel holds about 83,000 compounds, 20% with a hit somewhere; the sample as a whole holds those more often.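 Single-concentration screen, 48 h exposure, 96-well plates. Endpoint: percent growth. Below 10 = active.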 Values without a mark were called inactive. Calls of active or inactive are those of the source.

Take `COc1cc(NC2CCC(=O)N2c2ccc(Cl)cc2Cl)cc(OC)c1OC` (stereo not given): the growth in the assay on NCI-H23 lung was 99.4%; in the assay with NCI-H226 lung it was 99.9%; with NCI-H322M lung, 97.3%; with HOP-62 NSCLC it was 103%; in the assay on NCI-H460 lung, 102%; in the assay on HOP-92 NSCLC, 83.1%. For the same compound, the growth is 99.9% in the assay on NCI-H522 lung; 99.4% with A549/ATCC NSCLC; 103% in the assay on 786-0 renal; 97.7% in the assay on COLO 205 colon; 103% in the assay on DU-145 prostate; 106% with K-562 leukemia. Also, the growth is 93.3% with MALME-3M melanoma; 111% with MDA-MB-231 breast; 120% in the assay with RXF 393 renal; 98.7% in the assay on SF-268 CNS; 101% in the assay on SF-295 CNS; 101% with SF-539 CNS. The growth was 99.1% with UACC-257 melanoma and 94.9% in the assay with M14 melanoma.

Turning to `C[C@@H](Oc1cc(C(=O)Nc2ccc(C(=O)N3CCN(C)CC3)cc2)nnc1N)c1c(Cl)ccc(F)c1Cl`, the growth with NCI-H23 lung was 62.6%; with NCI-H226 lung, 66.9%; in the assay on NCI-H322M lung, 92.9%; in the assay with HOP-62 NSCLC it was 64.8%; with NCI-H460 lung, 79.8%; in the assay with HOP-92 NSCLC it was 48.3%. In addition, the growth was 71.1% in the assay with NCI-H522 lung; 55.8% in the assay with A549/ATCC NSCLC; 67.4% in the assay with 786-0 renal; 55.1% in the assay with COLO 205 colon; 84.7% in the assay on DU-145 prostate; 28.7% with K-562 leukemia. Besides, the growth was 65.2% with MALME-3M melanoma; 62.2% in the assay on MDA-MB-231 breast; 62.6% in the assay with RXF 393 renal; 70.3% with SF-268 CNS; 13.9% in the assay on SF-295 CNS; 64.9% in the assay with SF-539 CNS. Moreover, the growth in the assay with UACC-257 melanoma is 60.9%; in the assay on M14 melanoma, 76.9%.

On to `COC[C@@H](C)n1c(C2CCOCC2)nc2c1C1C=C(OC)C(c3c(C)noc3C)=CC1N=C2` (stereo not given in full), for which the growth in the assay on NCI-H23 lung was 48.5%; in the assay on NCI-H226 lung, 65.1%; with NCI-H322M lung it was 40.7%; in the assay with HOP-62 NSCLC, 51.5%; in the assay with NCI-H460 lung it was 59.4%; in the assay with HOP-92 NSCLC, 11.1%. Besides, the growth in the assay on NCI-H522 lung was -1.23% (active); in the assay on A549/ATCC NSCLC, 42.6%; in the assay on 786-0 renal, 48.6%; in the assay on COLO 205 colon it was 31.9%; in the assay with DU-145 prostate, 65.5%; in the assay on K-562 leukemia, 33.6%. Besides, the growth with MALME-3M melanoma was 41.2%; in the assay on MDA-MB-231 breast it was 25%; with RXF 393 renal, 55.9%; in the assay on SF-268 CNS, 62.4%; with SF-295 CNS it was 45.4%; in the assay on SF-539 CNS, 34.5%. Moreover, the growth with UACC-257 melanoma was 41.4%; with M14 melanoma, 42.4%.

As for `CC(=O)CC1CCCC1c1ccc2ccccc2c1` (stereo not given), the growth in the assay with NCI-H23 lung is 96.3%; in the assay with NCI-H226 lung it was 95.2%; in the assay on NCI-H322M lung, 96.2%; in the assay with HOP-62 NSCLC it was 96.6%; in the assay on NCI-H460 lung, 101%; in the assay with HOP-92 NSCLC, 99.7%. In addition, the growth in the assay with NCI-H522 lung is 93.5%; in the assay with A549/ATCC NSCLC, 95.6%; in the assay with 786-0 renal it was 101%; in the assay with COLO 205 colon, 99.4%; with DU-145 prostate it was 107%; in the assay on K-562 leukemia, 104%. For the same compound, the growth in the assay with MALME-3M melanoma is 99.1%; in the assay with MDA-MB-231 breast, 102%; in the assay with RXF 393 renal it was 109%; with SF-268 CNS it was 102%; in the assay on SF-295 CNS, 106%; in the assay on SF-539 CNS it was 95.8%. Besides, the growth in the assay with UACC-257 melanoma is 97.8%; with M14 melanoma, 109%.

Turning to `c1cn2cc(-c3ccc4cn[nH]c4c3)nc(Nc3ccc(N4CCOCC4)cc3)c2n1`, the growth with NCI-H23 lung was 64.8%; with NCI-H226 lung, 20.8%; with NCI-H322M lung, 70%; in the assay on HOP-62 NSCLC it was 9.23% (active); in the assay on NCI-H460 lung, 41.7%; in the assay with HOP-92 NSCLC, 39.2%. Moreover, the growth is 24.4% with NCI-H522 lung; 45% in the assay with A549/ATCC NSCLC; 59.2% in the assay with 786-0 renal; 61.3% in the assay on COLO 205 colon; 53.3% in the assay with DU-145 prostate; 65.9% with K-562 leukemia. Further, the growth is 74.8% in the assay on MALME-3M melanoma; 55.1% with MDA-MB-231 breast; 12.4% in the assay with RXF 393 renal; 34.9% in the assay on SF-268 CNS; 66.4% in the assay with SF-295 CNS; 46.9% with SF-539 CNS. Moreover, the growth in the assay with UACC-257 melanoma was 62.6%; in the assay with M14 melanoma, 55.1%.

As for `COC(=O)N[C@@H](C)CNc1nccc(-c2cn(C(C)C)nc2-c2cc(Cl)cc(NS(C)(=O)=O)c2F)n1`, the growth was 59.2% in the assay with NCI-H23 lung; 94.9% in the assay on NCI-H226 lung; 78.7% in the assay on NCI-H322M lung; 72.7% with HOP-62 NSCLC; 91.2% in the assay with NCI-H460 lung; 49.7% with HOP-92 NSCLC. Further, the growth was 44.2% in the assay on NCI-H522 lung; 53.4% with A549/ATCC NSCLC; 48.6% in the assay on 786-0 renal; 4.94% (active) with COLO 205 colon; 79.6% in the assay with DU-145 prostate; 69.4% in the assay with K-562 leukemia. In addition, the growth in the assay with MALME-3M melanoma is 1.63% (active); in the assay on MDA-MB-231 breast, 61%; in the assay with RXF 393 renal, 42.7%; in the assay with SF-268 CNS, 82.2%; with SF-295 CNS, 103%; in the assay with SF-539 CNS, 91.2%. Also, the growth in the assay on UACC-257 melanoma was -25.8% (active); in the assay with M14 melanoma it was 3.81% (active).

Consider `CCNC(=O)C#Cc1ccc2c(C(=Nc3ccc(CN(C)C)cc3)c3ccccc3)c(O)[nH]c2c1`, for which the growth with NCI-H23 lung is 14%; in the assay on NCI-H226 lung, 38.6%; in the assay on NCI-H322M lung, 14.4%; with HOP-62 NSCLC, 4.11% (active); with NCI-H460 lung, 16.5%; in the assay with HOP-92 NSCLC, -66.8% (active). The growth is 48.9% in the assay on NCI-H522 lung; 6.49% (active) in the assay with A549/ATCC NSCLC; 24.2% in the assay on 786-0 renal; -41% (active) with COLO 205 colon; 44.3% in the assay with DU-145 prostate; 9.16% (active) with K-562 leukemia. The growth is -11.3% (active) in the assay with MALME-3M melanoma; 3.36% (active) in the assay on MDA-MB-231 breast; -33.7% (active) in the assay with RXF 393 renal; 47.8% with SF-268 CNS; 59.8% in the assay on SF-295 CNS; -6.1% (active) in the assay on SF-539 CNS. The growth in the assay on UACC-257 melanoma is -36.3% (active); in the assay on M14 melanoma, -33.7% (active).
